Experimental findings from PubChem BioAssay (NCATS) are described below.

Test [1] can be described thus: Confirmation and Secondary Assay for Modulators of Hemoglobin Beta Chain Splicing at IVS2 705 locus (AID 930).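 Note: HeLa cells stably expressing the EGFP-705 splicing reporter; GFP fluorescence per well restored by corrected splicing of the IVS2-705 intron in EGFP; % of control where 0% means no effect.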 The note with it: HeLa EGFP-705 splicing reporter, GFP fluorescence, 48 h; series mostly up to 46.1 µM. In a few lines:
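HeLa EGFP-705 reporter; 500 cells/well, o/n 37C 5% CO2; cpd 2 d; 488 ex/500-520 em laser scan; total peak GFP intensity/well. Ref: 500 nM […] antisense PNA.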

Test [2] is described as follows: qHTS Assay for Lipid Storage Modulators (AID 1519; calls by dose curve; note: potency is the fitted concentration of half-maximal effect; for activity change, negative = inhibition: % is set by controls: 0 for no effect and ±100 for the full control effect). The note with it: Drosophila S3 cells, BODIPY lipid droplet/cell ratio, laser cytometry, cells loaded with oleic acid. In a few lines: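 Cells seeded at 5,000 per well were treated with compounds over a concentration series and loaded with oleic acid (400 uM, as added). Lipid droplet fluorescence (488 nm excitation, 500-530 nm channel) was read by laser-scanning cytometry and normalized to 20 uM Triacsin C.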

Test [3] deals with Ubiquitin carboxyl-terminal hydrolase 1 (Homo sapiens) (UniProt O94782). The experiment in a line: Inhibitors of USP1/UAF1: Pilot qHTS (AID 504865).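 Note: rhodamine fluorescence freed from ubiquitin-rhodamine substrate followed over time; top concentration of the series differs between compounds; % is set by controls: 0 for no effect and ±100 for the full control effect; nearly all actives have a fitted effect of over 35% in size.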 The note with it: purified USP1/UAF1, Ub-rhodamine cleavage fluorescence; series mostly up to 114 µM. In a few lines: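 USP1/UAF1 complex (1nM) preincubated with compound 15 min at room temperature, then Ub-Rho substrate (150nM final) added. Fluorescence read kinetically at 480/540 nm, 6 reads every 60 seconds. Buffer: 50mM HEPES pH 7.8, 0.5mM EDTA, 0.1 mg/ml BSA, 1mM TCEP, 0.01% Tween-20.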
A general note: In qHTS, concentration-response curves come from the screen itself.

Test [4] in a line: qHTS profiling for inhibitors of Plasmodium falciparum proliferation (AID 504749).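 Note: 0% = DMSO vehicle and full inhibition = artemisinin control; nearly all actives have a fitted effect of over 60% in size.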 The note with it: P. falciparum in erythrocytes, SYBR Green DNA, 72 h, at 12.8 µM (top of the series). In a few lines: (§1)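 SYBR Green fluorescence (ex 485 nm, em 535 nm) reports parasite DNA after 72 h compound exposure of infected red cells at 0.3% parasitemia, 2.5% hematocrit; signal normalized to 0.29 uM artemisinin and vehicle wells.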

For the next test, the system named is C2A. The description is as above. The note with it: P. falciparum in erythrocytes, SYBR Green DNA, 72 h; series mostly up to 12.8 µM. In a few lines: as §1
Another test relates to CP185. The description is as above. Conditions: P. falciparum in erythrocytes, SYBR Green DNA, 72 h; series mostly up to 12.8 µM. In a few lines: as §1
Another test concerns CP201. Described as above. The note with it: P. falciparum in erythrocytes, SYBR Green DNA, 72 h; series mostly up to 12.8 µM. In a few lines:
as §1

Another test relates to CP211. The test is described as above. The note with it: P. falciparum in erythrocytes, SYBR Green DNA, 72 h; series mostly up to 12.8 µM. In a few lines:
as §1

The next test concerns CP238. The test is described as above. Conditions: P. falciparum in erythrocytes, SYBR Green DNA, 72 h; series mostly up to 12.8 µM. In a few lines: as §1
In another test the test system is CP262. The description is as above. Conditions: P. falciparum in erythrocytes, SYBR Green DNA, 72 h; series mostly up to 12.8 µM. In a few lines: as §1
The next test concerns CP268. Described as above. The note with it: P. falciparum in erythrocytes, SYBR Green DNA, 72 h; series mostly up to 12.8 µM. In a few lines: as §1
The next test deals with CP269. The description is as above. Conditions: P. falciparum in erythrocytes, SYBR Green DNA, 72 h; series mostly up to 12.8 µM. In a few lines: as §1
A further test deals with CP305. Described as above. The note with it: P. falciparum in erythrocytes, SYBR Green DNA, 72 h; series mostly up to 12.8 µM. In a few lines: as §1
The next test relates to CP315. The test is described as above. Conditions: P. falciparum in erythrocytes, SYBR Green DNA, 72 h; series mostly up to 12.8 µM. In a few lines: as §1
For another test, the system named is CP325. Described as above. The note with it: P. falciparum in erythrocytes, SYBR Green DNA, 72 h; series mostly up to 12.8 µM. In a few lines: as §1
For another test, the system named is CP329. The description is as above. Conditions: P. falciparum in erythrocytes, SYBR Green DNA, 72 h; series mostly up to 12.8 µM. In a few lines: as §1
The subject of a further test is FAB9. Described as above. Conditions: P. falciparum in erythrocytes, SYBR Green DNA, 72 h; series mostly up to 12.8 µM. In a few lines: as §1
Another test concerns JCK. The description is as above. Conditions: P. falciparum in erythrocytes, SYBR Green DNA, 72 h; series mostly up to 12.8 µM. In a few lines:
as §1

The next test relates to PC15. The description is as above. The note with it: P. falciparum in erythrocytes, SYBR Green DNA, 72 h; series mostly up to 12.8 µM. In a few lines:
as §1

Another test deals with PC49. The description is as above. Conditions: P. falciparum in erythrocytes, SYBR Green DNA, 72 h; series mostly up to 12.8 µM. In a few lines:
as §1

[5] abbreviates: measured here: cell count channel max response.
Setting [6] is: measured here: lipid channel max response.

Inconclusive results are not listed. Active and inactive are the calls of the source. Unless noted, calls come from the whole dose curve; as a rule, active = well fitted curve in the direction sought with a large enough effect; inconclusive = small, poorly fitted or top-dose-only effect, or another doubt; inactive = no such curve, though single readings can be large; an effect the other way counts as inactive or inconclusive.

Chain of Ubiquitin carboxyl-terminal hydrolase 1 (Homo sapiens) (O94782 whole entry, looked up): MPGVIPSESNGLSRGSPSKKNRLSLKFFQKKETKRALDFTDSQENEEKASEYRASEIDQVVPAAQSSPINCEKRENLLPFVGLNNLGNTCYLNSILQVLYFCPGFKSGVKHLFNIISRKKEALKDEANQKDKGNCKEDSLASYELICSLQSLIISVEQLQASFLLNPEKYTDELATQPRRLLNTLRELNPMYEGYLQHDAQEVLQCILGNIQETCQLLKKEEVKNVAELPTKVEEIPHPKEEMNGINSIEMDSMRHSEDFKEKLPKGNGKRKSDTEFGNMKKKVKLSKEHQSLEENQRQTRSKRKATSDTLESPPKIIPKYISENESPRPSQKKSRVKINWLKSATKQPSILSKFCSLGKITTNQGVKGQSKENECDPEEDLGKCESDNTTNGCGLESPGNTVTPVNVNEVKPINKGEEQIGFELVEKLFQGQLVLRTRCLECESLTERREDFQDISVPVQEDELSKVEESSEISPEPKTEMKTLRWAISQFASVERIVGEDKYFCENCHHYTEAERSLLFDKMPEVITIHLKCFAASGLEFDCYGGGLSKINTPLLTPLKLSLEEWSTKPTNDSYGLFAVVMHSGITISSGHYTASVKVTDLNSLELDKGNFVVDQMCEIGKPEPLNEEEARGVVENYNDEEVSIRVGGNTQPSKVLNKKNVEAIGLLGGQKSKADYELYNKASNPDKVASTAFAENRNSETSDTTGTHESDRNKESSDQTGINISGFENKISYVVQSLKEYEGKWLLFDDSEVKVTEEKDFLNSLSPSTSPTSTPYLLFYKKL

`FC(F)(F)c1ccccc1-c1ccc2ncnc(NC3CCNCC3)c2c1`: the Potency entry in [1] and in [3] was “inactive” in each case. In addition, in test [2] (at 57.5 µM (top of the series)), the activity change, negative = inhibition was -0.848% (inactive). In addition, the max response in [2] (setting [5]) was 8.99%; in test [2] (setting [6]) it was 6.31%.

`CC1(C)S[C@@H]2[C@H](NC(=O)[C@@H](N)c3ccccc3)C(=O)N2[C@H]1C(=O)O[C@H]1OC(=O)c2ccccc21`: in test [2] (at 25.7 µM (top of the series)), the activity change, negative = inhibition was -2.68% (inactive). For the same compound, the max response in [2] (setting [5]) was -27.2%; in [2] (setting [6]), -29.9%. In addition, the figures for the activity, negative = inhibition in test [4] (parasite line A) and in [4] (parasite line B) were 9.34% (inactive) and 6.7% (inactive), respectively. Also, the Potency result with C2A, in the test with CP185, in the test on CP201, in the test on CP211, in the test with CP238 and in the test with CP262 was “inactive” in each case. In addition, the Potency entry with CP268, in the test with CP269, with CP305, in the test on CP315, in the test with CP325 and with CP329 was “inactive” throughout. Further, the Potency result with FAB9, in the test on JCK, in the test on PC15 and in the test on PC49 was “inactive” throughout.

With `CC[C@H](C(=O)[C@H](C)[C@H](O)[C@H](C)CCc1ccc(C)c(O)c1C(=O)O)[C@H]1O[C@](CC)([C@@H]2CC[C@@](O)(CC)[C@H](C)O2)C[C@H]1C`, the Potency in test [2] is 14.1 µM (active). The max response in [2] (setting [5]) was -26.4%; in [2] (setting [6]) it was -85.1%.

As for `COC(=O)[C@@H]1[C@@H]2C[C@H]3c4[nH]c5cc(OC)ccc5c4CCN3C[C@@H]2C[C@H](OC(=O)/C=C\c2cc(OC)c(OC)c(OC)c2)[C@H]1OC`, the activity change, negative = inhibition in [2] (at 25.7 µM (top of the series)) was -1.81% (inactive). For the same compound, the max response in test [2] (setting [5]) is -4.11%; in test [2] (setting [6]) it was -3.85%. In addition, the Potency result (in test [3]; in the test with CP185; in the test with CP201; in the test with CP262; with CP329; in the test on FAB9) was “inactive” throughout.

As to `O=c1cc(-c2cccc(O)c2)oc2cc(O)ccc12`, in test [2] (at 57.5 µM (top of the series)), the activity change, negative = inhibition is 8.05% (inactive). In addition, the max response in [2] (setting [5]) amounted to 22.9%; in test [2] (setting [6]) it was 28%.

On to `Nc1ncn([C@H]2O[C@@H](CO)[C@@H](O)[C@@H]2O)c(=O)n1`, for which, in test [2] (at 25.7 µM (top of the series)), the activity change, negative = inhibition is -7.35% (inactive). In addition, the results for the max response in test [2] (setting [5]) and in test [2] (setting [6]) were -3.14% and -7.83%, respectively. In addition, the Potency result in test [3] is “inactive”.

As to `Cc1onc(-c2c(F)cccc2Cl)c1C(=O)N[C@H]1C(=O)N2[C@H]1SC(C)(C)[C@H]2C(=O)O`, the activity change, negative = inhibition in test [2] (at 25.7 µM (top of the series)) is -2.99% (inactive). In addition, the max response in test [2] (setting [5]) was -8.13%; in [2] (setting [6]), -7.5%. For the same compound, the Potency result in test [3] was “inactive”.

Turning to `C[C@@H](Cc1cccc(C(F)(F)F)c1)NCCOC(=O)c1ccccc1`, in test [2] (at 25.7 µM (top of the series)), the activity change, negative = inhibition is -1.81% (inactive). Moreover, the results for the max response in test [2] (setting [5]) and in test [2] (setting [6]) were -19.2% and -18.4%, respectively. Further, the Potency entry in test [3] was “inactive”.

As to `O[C@@](CCN1CCCCC1)(c1ccccc1)[C@@H]1C[C@H]2C=C[C@@H]1C2`, the activity change, negative = inhibition in [2] (at 25.7 µM (top of the series)) is 1.83% (inactive). In addition, the max response in test [2] (setting [5]) was -4.18%; in test [2] (setting [6]) it was -2.67%. Also, the Potency result in test [3] is “inactive”.

Regarding `Nc1ncnc2c1ncn2[C@@H]1O[C@H](COP(=O)(O)O)[C@@H](O)[C@@H]1O`, the activity change, negative = inhibition in test [2] (at 25.7 µM (top of the series)) was -0.35% (inactive). The values for the max response in test [2] (setting [5]) and in test [2] (setting [6]) were -10.2% and -10.8%, respectively. Further, the Potency result in [3] was “inactive”.

With `C[C@@H]1O[C@H](O[C@@H]2[C@H](C)O[C@H](O[C@@H]3[C@H](C)O[C@H](O[C@H]4CC[C@]5(C)[C@@H](CC[C@@H]6[C@H]5C[C@@H](O)[C@]5(C)[C@@H](C7=CC(=O)OC7)CC[C@]65O)C4)C[C@@H]3O)C[C@@H]2O)C[C@H](O)[C@@H]1O`, the activity change, negative = inhibition in [2] (at 25.7 µM (top of the series)) was 0.916% (inactive). The max response in test [2] (setting [5]) is 2.04%; in test [2] (setting [6]), 1.22%. The Potency entry in [3] was “inactive”.

Consider `C[C@@](N)(C(=O)O)c1cccc(CC(=O)O)c1`, for which the activity change, negative = inhibition in [2] (at 57.5 µM (top of the series)) is 1.75% (inactive). The max response in [2] (setting [5]) amounted to 1.61%; in test [2] (setting [6]) it was 3.55%. Moreover, the Potency result in test [3] was “inactive”.

With `O=C1C=CC(=O)c2c1ccc1c2ccc2ccccc21`, in test [2] (at 25.7 µM (top of the series)), the activity change, negative = inhibition is -0.997% (inactive). Moreover, the max response is -0.715% in test [2] (setting [5]) and -3.16% in test [2] (setting [6]).

Regarding `COC(=O)C1=C(C)NC(C)=C(C(=O)OCCN(C)Cc2ccccc2)[C@H]1c1cccc([N+](=O)[O-])c1`, in test [2] (at 25.7 µM (top of the series)), the activity change, negative = inhibition is 0.376% (inactive). The max response is -15.5% in test [2] (setting [5]) and -13.6% in test [2] (setting [6]).

Turning to `Cc1ccnc(N)c1`, the activity change, negative = inhibition in test [2] (at 57.5 µM (top of the series)) is -1.11% (inactive). In addition, the max response is -7.5% in test [2] (setting [5]) and -8.73% in test [2] (setting [6]). Moreover, in test [3], the Potency entry is “inactive”.

Turning to `COc1ccc(-c2cc(=O)c3c(O)cc(O)cc3o2)cc1`, the Potency entry in test [1] and in [3] was “inactive” each time. Moreover, the activity change, negative = inhibition in [2] (at 57.5 µM (top of the series)) was 14.6% (inactive). Further, the values for the max response in [2] (setting [5]) and in test [2] (setting [6]) were 4.93% and 23.2%, respectively.
